# Experimental data reported in PubChem BioAssay (EPA / NIEHS).
# Inconclusive results are not listed. Active and inactive are the calls of the source. Rule for the calls, unless noted: active = hit-call score of the fitted dose curve at least 0.9, where 1 is the maximum; inactive = score below 0.9.
# Columns and labels:
# [1] = ATG_XTT_Cytotoxicity_XSP2: Cytotoxicity Assessment in the Attagene TRANS-FACTORIAL Multi-Species (XSP2) HepG2 Assay (AID 2283837; active = hit-call score of the fitted dose curve at least 0.9, where 1 is the maximum)
# Method in brief: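 HepG2 cells, transiently transfected with multiple reporter constructs, exposed to chemical for 24 h. Cell number assessed with XTT fluorescence read-out; loss of signal fitted relative to DMSO.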
# [2] = CEETOX_H295R_11DCORT_noMTC: CeeTox H295R High-throughput Steroidogenesis Assay for 11-Deoxycortisol (11DCORT), maximum tolerated concentration (MTC) filtered results only (AID 2283911); settings: actives raise or lower the signal
# Method in brief: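 Readout is 11-deoxycortisol in culture medium by reverse-phase HPLC with MS/MS, after 48 h chemical treatment of forskolin-primed H295R cells. Values are relative to DMSO and unfiltered for cytotoxicity.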
# [3] = CEETOX_H295R_ANDR_noMTC: CeeTox H295R High-throughput Steroidogenesis Assay for Androstenedione (ANDR), maximum tolerated concentration (MTC) filtered results only (AID 2283915); settings: actives raise or lower the signal
# Method in brief: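 H295R cells, passage 10 or below, prestimulated 48 h with 10 uM forskolin, then exposed 48 h to chemical in 0.1% DMSO. Medium androstenedione extracted with MTBE, quantified by HPLC-MS/MS; concentrations not MTC-filtered; bidirectional fit versus DMSO.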
compound,measurement,setting,value
c1ccc(B(c2ccccc2)c2ccccc2)cc1,outcome,[1],inactive
C#C[C@]1(O)CC[C@H]2[C@@H]3CCc4cc(OC)ccc4[C@H]3CC[C@@]21C,outcome,[1],inactive
CCCCCCCOC(=O)c1ccccc1C(=O)OCCCCCCC,outcome,[2],inactive
same,outcome,[3],inactive
CC(C)OC(=O)c1ccccc1C(=O)OC(C)C,outcome,[2],inactive
